Here are results for nine molecules from PubChem BioAssay (NCI).

Compounds without any hit were thinned out: in the full panel of roughly 83,000, 20% have a hit.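 96-well plates, one dose, 48 hours. Percent growth reported; active if below 10.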 A number with no mark means an inactive call. Active and inactive are the calls of the source.

Some test systems named below: K-562 leukemia; MDA-MB-231 breast; SF-268 CNS; SF-295 CNS; SF-539 CNS; UACC-257 melanoma; M14 melanoma; HCT-15 colon; HT29 colon; SNB-75 CNS; SNB-19 CNS; U251 CNS; PC-3 prostate; SK-MEL-5 melanoma; UACC-62 melanoma; SK-MEL-28 melanoma; LOX IMVI melanoma; DU-145 prostate; RXF 393 renal; MALME-3M melanoma.
Common to all, as to assay: NCI-60 one-dose screen, 48 h (100 = growth as untreated, 0 = no growth, -100 = all killed)
Holding throughout (details): 10 µM

For the molecule `c1ccc(/C(=N\Nc2ccc3ccccc3n2)c2ccccn2)cc1`, the growth with K-562 leukemia was 8.58% (active); in the assay on MDA-MB-231 breast, 29.8%; with SF-268 CNS, 19.6%; with SF-295 CNS it was -15.8% (active); with SF-539 CNS it was -12.4% (active); in the assay with UACC-257 melanoma, 16%. For the same molecule, the growth in the assay on M14 melanoma was -41.8% (active); in the assay with HCT-15 colon, 25.7%; in the assay on HT29 colon it was 26.2%; with SNB-75 CNS it was -9.74% (active); in the assay on SNB-19 CNS, 26.1%; in the assay on U251 CNS, 7.94% (active). Further, the growth with PC-3 prostate was 19.4%; with SK-MEL-5 melanoma, -51.3% (active); in the assay on UACC-62 melanoma, -49.5% (active); with SK-MEL-28 melanoma, 20.5%.
In the case of `O=C(N/N=C/c1ccc(Cl)cc1)c1ccccc1Nc1cccc(C(F)(F)F)c1`, the growth is 59.9% with K-562 leukemia; 74.5% in the assay with MDA-MB-231 breast; 84.6% in the assay with SF-268 CNS; 86.8% in the assay with SF-295 CNS; 48.9% in the assay with SF-539 CNS; 96.9% in the assay with UACC-257 melanoma. The growth in the assay on M14 melanoma was 91.5%; with HCT-15 colon, 79.1%; with HT29 colon it was 75.8%; with SNB-75 CNS, 78.7%; with SNB-19 CNS it was 88.4%; with U251 CNS it was 72%. Also, the growth is 71.6% in the assay with PC-3 prostate; 34% with SK-MEL-5 melanoma; 76.4% with UACC-62 melanoma; 83.7% in the assay on LOX IMVI melanoma; 79.8% in the assay with SK-MEL-28 melanoma.
Consider `O=C1c2c(c(=O)[nH]c3ccccc23)CCN1Cc1ccccc1`, for which the growth with DU-145 prostate is 122%; in the assay with MDA-MB-231 breast it was 98.4%; in the assay on RXF 393 renal it was 111%; in the assay on SF-268 CNS, 110%; with SF-295 CNS, 104%; in the assay on SF-539 CNS, 90.4%. Moreover, the growth with UACC-257 melanoma was 104%; with M14 melanoma it was 102%; with HCT-15 colon, 96.6%; with HT29 colon, 99.3%; with SNB-75 CNS it was 79.8%; with SNB-19 CNS, 99.6%. Moreover, the growth with U251 CNS was 103%; with PC-3 prostate, 84.9%; with SK-MEL-5 melanoma it was 108%; in the assay on UACC-62 melanoma it was 97.1%; with SK-MEL-28 melanoma it was 107%.
With `Nc1c(Br)cc(Br)c2c1[nH]c(=O)c1ccccc12`, the growth is 78.4% in the assay with K-562 leukemia; 47.8% with MALME-3M melanoma; 54.8% in the assay with MDA-MB-231 breast; 26.2% with RXF 393 renal; 76.9% in the assay on SF-268 CNS; 73.1% in the assay on SF-295 CNS. Besides, the growth with SF-539 CNS is 83.7%; in the assay with UACC-257 melanoma, 87.9%; in the assay with M14 melanoma it was 100%; in the assay with HCT-15 colon it was 75.2%; with HT29 colon, 98.4%; in the assay with SNB-75 CNS, -33.9% (active). Also, the growth in the assay with SNB-19 CNS was 94.1%; in the assay on PC-3 prostate, 80.3%; in the assay on SK-MEL-5 melanoma, 71.3%; with UACC-62 melanoma it was 87.6%; with LOX IMVI melanoma, 83.7%; with SK-MEL-28 melanoma, 86.8%.
Turning to `Nc1nc(N)c(N)c(Nc2ccc(CCO)cc2)n1`, the growth was 102% in the assay with DU-145 prostate; 95.3% in the assay with MDA-MB-231 breast; 109% in the assay with RXF 393 renal; 103% in the assay with SF-268 CNS; 105% with SF-295 CNS; 111% in the assay on SF-539 CNS. Further, the growth with UACC-257 melanoma is 103%; in the assay with M14 melanoma it was 97.2%; in the assay on HCT-15 colon, 115%; with HT29 colon, 104%; with SNB-19 CNS, 124%; in the assay with U251 CNS it was 96.6%. Besides, the growth in the assay on PC-3 prostate was 96.8%; in the assay on SK-MEL-5 melanoma, 99.4%; in the assay with UACC-62 melanoma, 97.5%; in the assay on LOX IMVI melanoma it was 97.2%; with SK-MEL-28 melanoma it was 113%.
As for `C[C@@H](O)[C@H]1C(=O)N2C(C(=O)O)=C(SCCN=CN)C[C@H]12`, the growth is -7.37% (active) in the assay with DU-145 prostate; -60.1% (active) in the assay on MALME-3M melanoma; 9.83% (active) in the assay with MDA-MB-231 breast; 1.5% (active) in the assay on RXF 393 renal; -4.56% (active) with SF-268 CNS; -5.26% (active) in the assay with SF-295 CNS. The growth was 3.65% (active) with SF-539 CNS; -31% (active) in the assay with UACC-257 melanoma; -44.7% (active) in the assay on M14 melanoma; 8.86% (active) with HCT-15 colon; -3.23% (active) in the assay with HT29 colon; 0.941% (active) with SNB-75 CNS. In addition, the growth in the assay on SNB-19 CNS is 8.6% (active); in the assay with PC-3 prostate it was 1.74% (active); with SK-MEL-5 melanoma, -87.2% (active); with UACC-62 melanoma, -38.8% (active); in the assay on LOX IMVI melanoma, -42.6% (active); in the assay on SK-MEL-28 melanoma it was -41.3% (active).
Consider `CCOC(=O)/C(=C(\C)N)C1CC(=O)NC1=O` (centres undefined), for which the growth in the assay on K-562 leukemia is 83.6%; in the assay with MALME-3M melanoma it was 111%; in the assay on MDA-MB-231 breast, 112%; in the assay on RXF 393 renal it was 102%; with SF-268 CNS it was 108%; in the assay with SF-295 CNS it was 101%. The growth in the assay on SF-539 CNS was 105%; in the assay with UACC-257 melanoma, 101%; in the assay on M14 melanoma it was 97.2%; in the assay on HCT-15 colon, 103%; in the assay with HT29 colon it was 105%; in the assay with SNB-75 CNS, 95.1%. Also, the growth with SNB-19 CNS was 101%; in the assay with SK-MEL-5 melanoma, 97.9%; in the assay with UACC-62 melanoma, 103%; with LOX IMVI melanoma it was 95.7%; in the assay on SK-MEL-28 melanoma, 98%.
`CCOc1ccccc1/C=N/N1CCCCCC1`: the growth with DU-145 prostate was 111%; in the assay with MDA-MB-231 breast, 96.3%; in the assay with RXF 393 renal, 99.9%; with SF-268 CNS, 93.7%; with SF-295 CNS it was 83.8%; with SF-539 CNS, 109%. For the same molecule, the growth in the assay on UACC-257 melanoma is 115%; in the assay with M14 melanoma it was 107%; with HCT-15 colon, 100%; in the assay with HT29 colon, 104%; in the assay with SNB-75 CNS, 77.2%; with SNB-19 CNS, 108%. Moreover, the growth is 103% with U251 CNS; 94.4% with SK-MEL-5 melanoma; 109% with UACC-62 melanoma; 90.3% with LOX IMVI melanoma; 107% in the assay with SK-MEL-28 melanoma.
Regarding `CC1C(=NC(=O)c2cnccn2)C(C)C(c2ccc(Cl)cc2)NC1c1ccncc1` (centres undefined), the growth is 114% in the assay on DU-145 prostate; 97% in the assay on MDA-MB-231 breast; 100% in the assay with RXF 393 renal; 108% in the assay with SF-268 CNS; 117% in the assay with SF-295 CNS; 86.1% in the assay on SF-539 CNS. For the same molecule, the growth is 94.3% in the assay with UACC-257 melanoma; 91.9% with M14 melanoma; 78.8% with HCT-15 colon; 73% in the assay on HT29 colon; 78.5% in the assay with SNB-75 CNS; 88.4% in the assay with SNB-19 CNS. In addition, the growth in the assay on U251 CNS is 76.4%; with PC-3 prostate, 75.6%; in the assay with SK-MEL-5 melanoma, 88.2%; in the assay with UACC-62 melanoma, 91.3%; with SK-MEL-28 melanoma it was 101%.
